In the supplement of paper PMC10849652:
Of roughly 8,800 targets only a part is listed; those with a hit were picked by preference. About 0.5% of all pairs of compound and target were hits.

compound: Cc1cccc(CC(=O)N2CCc3c2ccc(-c2cn(C)c4ncnc(N)c24)c3F)n1; assay: log2 fold change, soluble protein after heating vs DMSO (PISA); higher = thermal stabilisation; K562 lysate, 10 uM; active = over 0.2 and 3.5 SD of the protein, either way, in both replicates (recomputed)
Outline: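 Pellets of K562 cells were dounce-homogenised in PBS pH 7.4 with 1 mM MgCl2, and the crude extract was held at 1 mg/mL protein for a 30 min treatment with 10 μM compound. Aliquots were heated for 3 min over 48°C-58°C and pooled before NP-40 was added to 0.5% at 4°C. The supernatant from 21,000xg for 90 min was quantified by TMTpro 16plex LC-MS/MS with channel sums equalised. Values are reported from duplicates as log-two fold change in thermal stability relative to solvent controls.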

UniProt P62942, sequence (P62942 whole entry, looked up): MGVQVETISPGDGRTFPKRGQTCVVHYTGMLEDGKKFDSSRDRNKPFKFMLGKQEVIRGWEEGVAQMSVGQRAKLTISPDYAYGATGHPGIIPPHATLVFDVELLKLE
UniProt Q96G46, sequence (Q96G46 whole entry, looked up): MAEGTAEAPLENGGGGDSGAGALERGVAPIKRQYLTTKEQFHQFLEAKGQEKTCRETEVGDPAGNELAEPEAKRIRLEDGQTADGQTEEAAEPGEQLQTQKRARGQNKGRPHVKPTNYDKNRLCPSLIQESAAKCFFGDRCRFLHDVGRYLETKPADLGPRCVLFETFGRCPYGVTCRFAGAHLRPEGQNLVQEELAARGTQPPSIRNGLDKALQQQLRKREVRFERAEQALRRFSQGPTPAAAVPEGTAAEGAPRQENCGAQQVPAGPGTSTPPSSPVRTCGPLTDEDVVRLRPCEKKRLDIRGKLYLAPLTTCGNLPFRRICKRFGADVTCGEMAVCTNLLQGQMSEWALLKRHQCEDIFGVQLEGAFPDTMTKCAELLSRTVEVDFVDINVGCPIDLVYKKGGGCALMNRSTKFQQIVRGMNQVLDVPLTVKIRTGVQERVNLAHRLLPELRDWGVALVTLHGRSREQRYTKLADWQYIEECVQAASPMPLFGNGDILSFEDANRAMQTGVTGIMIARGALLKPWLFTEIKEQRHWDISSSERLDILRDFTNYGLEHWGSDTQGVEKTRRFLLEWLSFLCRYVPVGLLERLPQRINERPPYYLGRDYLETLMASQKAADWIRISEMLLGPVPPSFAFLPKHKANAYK
UniProt Q9UJY4, sequence (Q9UJY4 whole entry, looked up): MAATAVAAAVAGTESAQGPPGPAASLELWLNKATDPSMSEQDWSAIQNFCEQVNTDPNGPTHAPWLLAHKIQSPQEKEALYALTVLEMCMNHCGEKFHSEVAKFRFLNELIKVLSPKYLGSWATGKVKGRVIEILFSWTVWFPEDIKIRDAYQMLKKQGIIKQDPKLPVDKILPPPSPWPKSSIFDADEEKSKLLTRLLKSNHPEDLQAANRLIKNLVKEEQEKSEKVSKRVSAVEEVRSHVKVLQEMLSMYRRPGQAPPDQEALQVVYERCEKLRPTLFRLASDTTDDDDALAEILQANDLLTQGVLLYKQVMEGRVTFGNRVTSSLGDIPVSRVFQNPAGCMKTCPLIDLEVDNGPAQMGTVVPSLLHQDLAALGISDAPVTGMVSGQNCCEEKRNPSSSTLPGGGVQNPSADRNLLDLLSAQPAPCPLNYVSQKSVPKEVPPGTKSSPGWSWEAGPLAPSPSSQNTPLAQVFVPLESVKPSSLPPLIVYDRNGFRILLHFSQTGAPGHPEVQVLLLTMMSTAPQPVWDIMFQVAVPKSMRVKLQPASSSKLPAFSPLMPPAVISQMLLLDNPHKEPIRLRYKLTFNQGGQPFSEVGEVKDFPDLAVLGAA
UniProt Q9NX74, sequence (Q9NX74 whole entry, looked up): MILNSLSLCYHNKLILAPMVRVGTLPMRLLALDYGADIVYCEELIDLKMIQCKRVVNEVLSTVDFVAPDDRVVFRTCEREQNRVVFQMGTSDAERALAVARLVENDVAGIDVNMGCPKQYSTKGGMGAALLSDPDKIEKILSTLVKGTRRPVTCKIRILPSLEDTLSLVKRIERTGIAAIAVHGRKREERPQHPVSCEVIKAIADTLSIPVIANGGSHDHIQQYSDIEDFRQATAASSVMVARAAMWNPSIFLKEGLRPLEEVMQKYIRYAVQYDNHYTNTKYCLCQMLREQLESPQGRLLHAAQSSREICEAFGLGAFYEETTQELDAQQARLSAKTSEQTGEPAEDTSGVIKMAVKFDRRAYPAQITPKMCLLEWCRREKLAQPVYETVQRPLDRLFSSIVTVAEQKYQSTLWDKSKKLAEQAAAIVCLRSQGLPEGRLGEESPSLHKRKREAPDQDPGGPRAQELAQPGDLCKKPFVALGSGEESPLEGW
UniProt Q9BPY3, sequence (Q9BPY3 whole entry, looked up): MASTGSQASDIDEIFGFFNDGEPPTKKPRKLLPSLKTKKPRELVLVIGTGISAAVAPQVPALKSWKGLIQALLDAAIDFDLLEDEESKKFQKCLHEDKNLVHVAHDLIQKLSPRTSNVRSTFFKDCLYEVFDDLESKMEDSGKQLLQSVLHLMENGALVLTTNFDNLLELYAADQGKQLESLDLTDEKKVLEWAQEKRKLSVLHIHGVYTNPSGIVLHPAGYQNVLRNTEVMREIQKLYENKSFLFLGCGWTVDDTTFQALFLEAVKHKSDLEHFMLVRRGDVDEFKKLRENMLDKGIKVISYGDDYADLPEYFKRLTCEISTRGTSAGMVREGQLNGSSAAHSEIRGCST
UniProt Q7L8L6, sequence (Q7L8L6 whole entry, looked up): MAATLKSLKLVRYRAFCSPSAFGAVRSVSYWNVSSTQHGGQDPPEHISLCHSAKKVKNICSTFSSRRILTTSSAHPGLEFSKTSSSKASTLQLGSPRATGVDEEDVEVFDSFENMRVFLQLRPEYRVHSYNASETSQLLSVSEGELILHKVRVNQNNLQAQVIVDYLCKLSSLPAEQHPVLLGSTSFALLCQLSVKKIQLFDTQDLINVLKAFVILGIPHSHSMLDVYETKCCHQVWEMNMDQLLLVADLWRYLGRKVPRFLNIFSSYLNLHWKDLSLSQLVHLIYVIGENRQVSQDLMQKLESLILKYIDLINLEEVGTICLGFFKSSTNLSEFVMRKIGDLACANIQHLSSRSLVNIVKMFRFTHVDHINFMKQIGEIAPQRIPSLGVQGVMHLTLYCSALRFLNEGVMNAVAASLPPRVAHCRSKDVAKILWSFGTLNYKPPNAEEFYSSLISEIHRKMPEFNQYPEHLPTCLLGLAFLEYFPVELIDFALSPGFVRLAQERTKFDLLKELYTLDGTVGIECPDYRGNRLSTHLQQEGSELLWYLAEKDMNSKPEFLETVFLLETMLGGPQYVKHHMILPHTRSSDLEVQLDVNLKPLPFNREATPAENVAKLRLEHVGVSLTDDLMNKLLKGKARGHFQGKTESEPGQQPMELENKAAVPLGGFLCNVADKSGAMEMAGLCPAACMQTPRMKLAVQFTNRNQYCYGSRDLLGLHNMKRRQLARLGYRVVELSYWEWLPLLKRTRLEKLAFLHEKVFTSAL
UniProt Q9UK97, sequence (Q9UK97 whole entry, looked up): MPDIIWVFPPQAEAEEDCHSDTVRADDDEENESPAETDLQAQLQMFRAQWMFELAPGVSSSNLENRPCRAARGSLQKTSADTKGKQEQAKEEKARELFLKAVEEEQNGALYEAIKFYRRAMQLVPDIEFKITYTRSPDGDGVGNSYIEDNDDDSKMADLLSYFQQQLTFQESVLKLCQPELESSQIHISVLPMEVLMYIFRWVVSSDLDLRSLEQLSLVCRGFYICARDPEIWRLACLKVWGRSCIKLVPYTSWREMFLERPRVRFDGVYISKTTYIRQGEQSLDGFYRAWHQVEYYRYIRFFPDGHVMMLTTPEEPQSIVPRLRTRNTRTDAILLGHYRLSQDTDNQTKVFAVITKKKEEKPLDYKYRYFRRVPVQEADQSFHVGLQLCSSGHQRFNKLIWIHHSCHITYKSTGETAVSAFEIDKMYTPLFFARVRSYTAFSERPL
UniProt Q8N6R0, sequence (Q8N6R0 whole entry, looked up): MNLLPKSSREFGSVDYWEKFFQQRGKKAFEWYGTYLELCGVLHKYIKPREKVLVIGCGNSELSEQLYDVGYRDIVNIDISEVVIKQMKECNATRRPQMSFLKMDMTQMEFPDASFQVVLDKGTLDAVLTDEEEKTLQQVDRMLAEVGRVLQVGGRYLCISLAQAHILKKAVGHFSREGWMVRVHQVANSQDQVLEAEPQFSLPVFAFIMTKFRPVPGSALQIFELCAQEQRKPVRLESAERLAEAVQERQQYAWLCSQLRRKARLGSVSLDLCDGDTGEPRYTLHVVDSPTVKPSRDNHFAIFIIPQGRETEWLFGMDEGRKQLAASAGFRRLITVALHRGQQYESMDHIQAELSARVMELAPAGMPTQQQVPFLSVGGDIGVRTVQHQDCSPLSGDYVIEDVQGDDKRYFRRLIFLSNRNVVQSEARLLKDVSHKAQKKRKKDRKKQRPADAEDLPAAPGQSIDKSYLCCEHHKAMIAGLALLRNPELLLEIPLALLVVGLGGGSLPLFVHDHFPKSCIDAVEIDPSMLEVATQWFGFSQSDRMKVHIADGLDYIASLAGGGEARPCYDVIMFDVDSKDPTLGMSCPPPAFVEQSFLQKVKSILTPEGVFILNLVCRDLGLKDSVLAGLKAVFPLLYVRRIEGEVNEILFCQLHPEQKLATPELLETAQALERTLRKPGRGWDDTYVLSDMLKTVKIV
UniProt Q9NZN4, sequence (Q9NZN4 whole entry, looked up): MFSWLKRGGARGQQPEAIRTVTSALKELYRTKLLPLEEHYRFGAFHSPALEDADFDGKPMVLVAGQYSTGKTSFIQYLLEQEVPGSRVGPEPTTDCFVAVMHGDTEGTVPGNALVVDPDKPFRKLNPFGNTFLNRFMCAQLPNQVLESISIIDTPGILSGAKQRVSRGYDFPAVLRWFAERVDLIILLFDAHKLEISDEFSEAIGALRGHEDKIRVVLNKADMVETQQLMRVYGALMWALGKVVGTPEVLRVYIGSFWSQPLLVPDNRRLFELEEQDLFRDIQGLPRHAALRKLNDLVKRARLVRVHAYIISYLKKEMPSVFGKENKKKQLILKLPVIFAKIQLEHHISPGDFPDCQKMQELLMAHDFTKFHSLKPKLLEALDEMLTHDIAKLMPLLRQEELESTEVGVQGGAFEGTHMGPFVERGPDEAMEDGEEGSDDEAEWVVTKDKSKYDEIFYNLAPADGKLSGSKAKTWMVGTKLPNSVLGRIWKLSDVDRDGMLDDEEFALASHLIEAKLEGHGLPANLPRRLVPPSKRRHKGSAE
UniProt Q8N5C7, sequence (Q8N5C7 whole entry, looked up): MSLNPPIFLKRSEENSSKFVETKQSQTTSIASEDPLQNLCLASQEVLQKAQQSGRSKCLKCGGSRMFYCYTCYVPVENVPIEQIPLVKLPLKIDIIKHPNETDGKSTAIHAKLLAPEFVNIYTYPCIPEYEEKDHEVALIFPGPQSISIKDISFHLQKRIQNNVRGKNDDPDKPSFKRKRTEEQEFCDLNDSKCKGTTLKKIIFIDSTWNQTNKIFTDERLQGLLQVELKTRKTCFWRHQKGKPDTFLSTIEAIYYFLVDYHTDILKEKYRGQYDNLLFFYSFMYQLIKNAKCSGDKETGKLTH

log2 fold change, active:
EMP3 (UniProt P54852) 0.329
ENY2 (UniProt Q9NPA8) -0.529

log2 fold change, inactive:
FARSA (UniProt Q9Y285) -0.047
FECH isoform 2 (UniProt P22830) -0.036
EBP (UniProt Q15125) 0
EP300 (UniProt Q09472) 0.089
EP400 isoform 5 (UniProt Q96L91) -0.011
ESRRA (UniProt P11474) -0.149
DUS2 (UniProt Q9NX74) -0.009
GCLM (UniProt P48507) -0.03
GGT7 (UniProt Q9UJ14) 0.042
FANCI (UniProt Q9NVI1) -0.011
FAM118B (UniProt Q9BPY3) 0.037
GFPT1 (UniProt Q06210) 0.007
FKBP1A (UniProt P62942) 0.15
EDARADD (UniProt Q8WWZ3) -0.027
FIBP (UniProt O43427) 0.094
EHD2 (UniProt Q9NZN4) 0.017
FADS1, A0A0A0MR51 0.083
GALNT2 (UniProt Q10471) 0.18
FASTKD5 (UniProt Q7L8L6) -0.056
FBLL1 (UniProt A6NHQ2) 0.053
DTWD1 (UniProt Q8N5C7) 0.092
GGA2 (UniProt Q9UJY4) -0.004
FYB1 isoform 3 (UniProt O15117) -0.058
DYRK1A (UniProt Q13627) -0.021
DUS3L (UniProt Q96G46) -0.097
ERI1 (UniProt Q8IV48) -0.051
FBXO9 (UniProt Q9UK97) -0.104
ERBIN isoform 8 (UniProt Q96RT1) 0.029
EEF1AKNMT (UniProt Q8N6R0) -0.024
EEF1A1, A0A087WVQ9 -0.129
ETHE1 (UniProt O95571) 0.018
FBXO22 (UniProt Q8NEZ5) -0.039
FASTKD2 (UniProt Q9NYY8) 0.05
FBXO30 (UniProt Q8TB52) -0.117
